# Measured values as given in PubChem BioAssay (EPA / NIEHS).
# “And” between values parts separate entries of the source, which are not always exact repeats. Equal entries are not always repeated. Records with an inconclusive call do not appear. A structure can be active in one record and inactive in another. The source made the active and inactive calls. How the source made its calls: active means hit-call score of the fitted dose curve at least 0.9, where 1 is the maximum; inconclusive means response in the unintended direction; inactive means score below 0.9.
# Key:
# [1] = biological target: rat Peripheral-type Benzodiazepine Receptor (PBR), Tspo (gene 24230) (UniProt P16257); assay: NVS_MP_rPBR: NovaScreen (NVS) Membrane Protein Assay for rat Peripheral-type Benzodiazepine Receptor (PBR) (AID 2283335)
# Chain of rat Peripheral-type Benzodiazepine Receptor (PBR), Tspo (gene 24230) (P16257 whole entry, looked up): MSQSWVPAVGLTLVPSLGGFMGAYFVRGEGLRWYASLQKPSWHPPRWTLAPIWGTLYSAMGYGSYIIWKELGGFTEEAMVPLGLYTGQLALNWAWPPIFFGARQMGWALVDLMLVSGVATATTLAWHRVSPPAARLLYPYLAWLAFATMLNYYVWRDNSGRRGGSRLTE
# Procedure, shortened: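 Rat kidney membranes; radioligand binding with displacement, filter-based scintillation counting, 1 h incubation. Primary screen in duplicate at 25 uM, actives followed in concentration series; loss of binding vs DMSO.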
# [2] = biological target: bovine Gamma-Aminobutyric Acid Type A Receptor Agonist (GABAR Agonist), GABRA1 (gene 780973) (UniProt P08219); assay: NVS_LGIC_bGABAR_Agonist: NovaScreen (NVS) Ligand-Gated Ion Channel Assay for bovine Gamma-Aminobutyric Acid Type A Receptor Agonist (GABAR Agonist) (AID 2283338)
# Chain of bovine Gamma-Aminobutyric Acid Type A Receptor Agonist (GABAR Agonist), GABRA1 (gene 780973) (P08219 whole entry, looked up): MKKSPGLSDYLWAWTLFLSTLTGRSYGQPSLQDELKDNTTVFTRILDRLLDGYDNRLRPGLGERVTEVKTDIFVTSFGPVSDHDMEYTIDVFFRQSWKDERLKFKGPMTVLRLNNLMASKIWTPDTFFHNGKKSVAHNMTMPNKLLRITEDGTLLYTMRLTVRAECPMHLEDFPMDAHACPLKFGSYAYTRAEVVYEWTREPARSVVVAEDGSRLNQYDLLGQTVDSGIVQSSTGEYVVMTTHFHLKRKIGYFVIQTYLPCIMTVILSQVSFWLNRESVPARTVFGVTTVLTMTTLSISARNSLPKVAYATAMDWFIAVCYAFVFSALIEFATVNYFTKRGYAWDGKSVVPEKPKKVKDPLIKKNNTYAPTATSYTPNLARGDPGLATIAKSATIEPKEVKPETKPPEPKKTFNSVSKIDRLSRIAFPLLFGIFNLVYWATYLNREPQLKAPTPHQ
# Procedure, shortened: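 Radioligand binding to bovine cerebellar membranes in agonist format, read by filter-based scintillation counting after 1 h. Primary screen in duplicate at 25 uM, with actives followed in concentration series. Gain of signal versus DMSO.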
# [3] = biological target: bovine Estrogen Receptor (ER), ESR1 (gene 407238) (UniProt P49884); assay: NVS_NR_bER: NovaScreen (NVS) Nuclear Receptor Binding Assay for bovine Estrogen Receptor (ER) (AID 2283345);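 further: actives lower the bound radioligand count which means they displace the ER ligand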
# Chain of bovine Estrogen Receptor (ER), ESR1 (gene 407238) (P49884 whole entry, looked up): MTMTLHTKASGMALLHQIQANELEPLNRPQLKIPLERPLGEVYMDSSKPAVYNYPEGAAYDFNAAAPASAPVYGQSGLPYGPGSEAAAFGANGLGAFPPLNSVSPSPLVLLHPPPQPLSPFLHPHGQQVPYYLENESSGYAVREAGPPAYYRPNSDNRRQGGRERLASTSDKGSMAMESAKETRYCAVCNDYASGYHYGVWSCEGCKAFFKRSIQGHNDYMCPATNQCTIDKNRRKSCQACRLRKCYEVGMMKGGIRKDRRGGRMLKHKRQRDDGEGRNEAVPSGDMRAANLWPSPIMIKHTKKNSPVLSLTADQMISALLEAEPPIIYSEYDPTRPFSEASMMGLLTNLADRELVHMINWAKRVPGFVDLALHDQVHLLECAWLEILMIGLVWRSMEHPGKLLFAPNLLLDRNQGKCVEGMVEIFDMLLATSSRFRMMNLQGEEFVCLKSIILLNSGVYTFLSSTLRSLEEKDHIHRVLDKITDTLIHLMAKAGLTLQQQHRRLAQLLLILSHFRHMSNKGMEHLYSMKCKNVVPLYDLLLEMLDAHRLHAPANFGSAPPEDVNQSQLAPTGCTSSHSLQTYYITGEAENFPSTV
# Procedure, shortened: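 Cell-free radioligand binding with bovine uterine membrane extracts, read 18 hours after dosing by scintillation counting. Loss of signal versus DMSO baseline indicates displacement. Primary screen run in duplicate at 25 uM, actives followed in concentration series.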
# [4] = biological target: Estrogen receptor (Homo sapiens) (UniProt P03372); assay: OT_ER_ERaERa_1440: Odyssey Thera (OT) 24-hour HEK293T Protein-Complementation Assay for Estrogen Receptor-alpha/-alpha Homodimer (AID 2283349);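 further: hits raise fluorescence above DMSO for agonists and antagonists alike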
# Chain of Estrogen receptor (Homo sapiens) (P03372 whole entry, looked up, the tested form may be a part): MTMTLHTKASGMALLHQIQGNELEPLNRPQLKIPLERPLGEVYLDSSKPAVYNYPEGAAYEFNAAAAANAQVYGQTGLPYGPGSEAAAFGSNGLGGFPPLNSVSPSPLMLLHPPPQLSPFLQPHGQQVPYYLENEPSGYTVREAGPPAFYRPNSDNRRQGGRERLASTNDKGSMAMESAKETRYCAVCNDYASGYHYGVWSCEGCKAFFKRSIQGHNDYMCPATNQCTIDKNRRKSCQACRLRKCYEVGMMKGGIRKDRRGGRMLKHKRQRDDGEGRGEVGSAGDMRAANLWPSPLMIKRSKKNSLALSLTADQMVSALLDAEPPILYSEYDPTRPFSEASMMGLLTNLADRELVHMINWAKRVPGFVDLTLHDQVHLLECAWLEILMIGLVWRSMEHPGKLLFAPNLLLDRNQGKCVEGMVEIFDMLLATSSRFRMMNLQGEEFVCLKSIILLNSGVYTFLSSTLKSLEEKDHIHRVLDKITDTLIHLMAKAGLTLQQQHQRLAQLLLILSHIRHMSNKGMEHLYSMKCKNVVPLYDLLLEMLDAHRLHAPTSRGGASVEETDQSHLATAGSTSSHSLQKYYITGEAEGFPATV
# Procedure, shortened: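 Protein-fragment complementation between two human ERα ligand-binding domains (aa 310-547) in stably transfected HEK293T cells was monitored after 24 h treatment, using fluorescence intensity relative to vehicle controls.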
# [5] = biological target: Estrogen receptor (Homo sapiens) (UniProt P03372); assay: OT_ER_ERaERa_0480: Odyssey Thera (OT) 8-hour HEK293T Protein-Complementation Assay for Estrogen Receptor-alpha/-alpha Homodimer (AID 2283351);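 further: rise in fluorescence from reassembled reporter fragments on ERα LBD homodimer in nucleus or whole cell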
# Procedure, shortened: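 HEK293T, stable ERα LBD (aa 310-547) PCA homodimer; 8 h compound exposure; fluorescence intensity, laser scanning cytometer; positive fitting direction, DMSO baseline.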
# [6] = biological target: T1, Estrogen receptor (Homo sapiens) + Estrogen receptor beta (Homo sapiens) (UniProt P03372+Q92731); assay: OT_ER_ERaERb_0480: Odyssey Thera (OT) 8-hour HEK293T Protein-Complementation Assay for Estrogen Receptor-alpha/-beta Heterodimer (AID 2283352)
# T1 sequence (P03372 whole entry, looked up, the tested form may be a part): as above
# T1 sequence (Q92731 whole entry, looked up, the tested form may be a part): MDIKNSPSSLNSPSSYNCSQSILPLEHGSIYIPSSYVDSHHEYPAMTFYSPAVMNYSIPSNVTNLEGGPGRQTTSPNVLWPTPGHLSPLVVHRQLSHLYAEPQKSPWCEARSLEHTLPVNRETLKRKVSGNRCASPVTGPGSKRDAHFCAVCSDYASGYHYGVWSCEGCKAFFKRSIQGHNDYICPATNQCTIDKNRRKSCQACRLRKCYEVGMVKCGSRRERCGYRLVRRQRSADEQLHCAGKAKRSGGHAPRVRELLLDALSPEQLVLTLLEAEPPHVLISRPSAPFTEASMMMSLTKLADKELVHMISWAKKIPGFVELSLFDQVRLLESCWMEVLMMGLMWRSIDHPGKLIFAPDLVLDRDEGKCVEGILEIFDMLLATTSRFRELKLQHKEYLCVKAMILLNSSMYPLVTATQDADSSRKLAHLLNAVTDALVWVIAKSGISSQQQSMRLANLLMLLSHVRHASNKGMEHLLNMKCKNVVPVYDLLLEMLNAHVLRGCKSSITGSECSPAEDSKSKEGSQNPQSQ
# Procedure, shortened: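 HEK293T protein-fragment complementation assay of ER-alpha/ER-beta LBD heterodimerisation, read 8 h after dosing. Mean nuclear/cytoplasmic fluorescence intensity measured by laser scanning cytometry; gain of signal fitted relative to DMSO.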
# [7] = biological target: T1, Estrogen receptor (Homo sapiens) + Estrogen receptor beta (Homo sapiens); assay: OT_ER_ERaERb_1440: Odyssey Thera (OT) 24-hour HEK293T Protein-Complementation Assay for Estrogen Receptor-alpha/-beta Homodimer (AID 2283356);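 further: heteromer of ER alpha and ER beta binding domains; hits raise reporter fluorescence and both agonists and antagonists give an increase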
# Procedure, shortened: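 HEK293T stably expressing a PCA of ER alpha LBD (aa 310-547) and ER beta LBD (aa 263-489). After 24 h compound exposure, mean fluorescence intensity in nucleus (agonists) or nucleus and cytoplasm (antagonists) measured by laser scanning cytometry versus vehicle.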
# [8] = biological target: Estrogen receptor beta (Homo sapiens) (UniProt Q92731); assay: OT_ER_ERbERb_0480: Odyssey Thera (OT) 8-hour HEK293T Protein-Complementation Assay for Estrogen Receptor-beta/-beta Homodimer (AID 2283357);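 further: active means signal gain over DMSO baseline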
# Chain of Estrogen receptor beta (Homo sapiens) (Q92731 whole entry, looked up, the tested form may be a part): as above
# Procedure, shortened: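 Cells (HEK293T, stable ER-beta LBD PCA pair) are treated 8 hours, fixed and Draq5-stained; signal is fluorescence intensity increase relative to vehicle, fitted in the gain direction.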
# [9] = NVS_IC_rCaBTZCHL: NovaScreen (NVS) Ion Channel Assay for Calcium Channel, Type L, Benzothiazepine Site (CaBTZCHL) (AID 2283337)
# Procedure, shortened: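 Scintillation counting of filter-bound radioligand gave the read-out, with reduced binding versus DMSO scored as activity. Membranes came from rat cortex and were read 1.5 h after compound addition. Chemicals were screened first in duplicate at 25 uM.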
# [10] = biological target: Bile acid receptor (Homo sapiens) (UniProt Q96RI1); assay: NVS_NR_hFXR_Antagonist: NovaScreen (NVS) Nuclear Receptor Binding Assay for human Farnesoid X Receptor Antagonism (FXR) (AID 2283350)
# Chain of Bile acid receptor (Homo sapiens) (Q96RI1 whole entry, looked up): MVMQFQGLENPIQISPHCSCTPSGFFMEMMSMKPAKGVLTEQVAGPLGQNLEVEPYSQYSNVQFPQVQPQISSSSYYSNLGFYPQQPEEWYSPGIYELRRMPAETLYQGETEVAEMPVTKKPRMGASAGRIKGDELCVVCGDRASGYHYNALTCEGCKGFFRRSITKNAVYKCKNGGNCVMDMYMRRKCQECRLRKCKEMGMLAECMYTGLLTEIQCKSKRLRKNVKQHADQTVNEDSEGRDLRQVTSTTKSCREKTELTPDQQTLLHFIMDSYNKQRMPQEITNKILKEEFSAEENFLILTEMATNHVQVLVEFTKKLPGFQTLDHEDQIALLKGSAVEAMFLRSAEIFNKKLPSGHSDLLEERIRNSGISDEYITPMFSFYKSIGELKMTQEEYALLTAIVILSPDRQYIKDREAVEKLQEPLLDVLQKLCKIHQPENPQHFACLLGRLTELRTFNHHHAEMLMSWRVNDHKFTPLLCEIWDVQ
# Procedure, shortened: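 Cell-free TR-FRET ligand-binding read-out on human FXR (NR1H4) in antagonist mode, measured 1 h after dosing. Primary screen in duplicate at 25 uM, actives retested in concentration series; signal loss scored versus DMSO.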
# [11] = biological target: Voltage-gated inwardly rectifying potassium channel KCNH2 (Homo sapiens) (UniProt Q12809); assay: NVS_IC_hKhERGCh: NovaScreen (NVS) Ion Channel Assay for human Potassium Channel ERG (KhERGCh) (AID 2283333)
# Procedure, shortened: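 Cell-free radioligand competition binding on hERG protein extracted from CHO cells, read by filter-based scintillation counting 0.75 h after dosing. Primary screen at 25 uM in duplicate, actives followed in concentration series. Signal loss fitted versus DMSO.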
# [12] = biological target: chimpanzee Androgen Receptor (AR), AR (gene 747460) (UniProt O97775); assay: NVS_NR_cAR: NovaScreen (NVS) Nuclear Receptor Binding Assay for chimpanzee Androgen Receptor (AR) (AID 2283346);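 further: radioligand displacement from AR measured by scintillation counting in a cell-free assay; a loss of bound radioligand signal versus DMSO counts as binding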
# Procedure, shortened: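 Cell-free competition binding with insect-cell (Sf9/Sf21) extracted chimpanzee AR; scintillation signal from lysate at 72 h. Screened in duplicate at 25 uM, then concentration-response for actives; fitting relative to DMSO.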
# [13] = biological target: Androgen Receptor/SRC-1 Co-activator, AR (gene 367) (UniProt P10275); assay: OT_AR_ARSRC1_0960: Odyssey Thera (OT) 16-hour HEK293T Protein-Complementation Assay for Androgen Receptor/SRC-1 Co-activator (AID 2283353);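 further: actives raise the signal above DMSO so potency reflects increased AR and SRC-1 complex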
# Chain of Androgen Receptor/SRC-1 Co-activator, AR (gene 367) (P10275 whole entry, looked up, the tested form may be a part): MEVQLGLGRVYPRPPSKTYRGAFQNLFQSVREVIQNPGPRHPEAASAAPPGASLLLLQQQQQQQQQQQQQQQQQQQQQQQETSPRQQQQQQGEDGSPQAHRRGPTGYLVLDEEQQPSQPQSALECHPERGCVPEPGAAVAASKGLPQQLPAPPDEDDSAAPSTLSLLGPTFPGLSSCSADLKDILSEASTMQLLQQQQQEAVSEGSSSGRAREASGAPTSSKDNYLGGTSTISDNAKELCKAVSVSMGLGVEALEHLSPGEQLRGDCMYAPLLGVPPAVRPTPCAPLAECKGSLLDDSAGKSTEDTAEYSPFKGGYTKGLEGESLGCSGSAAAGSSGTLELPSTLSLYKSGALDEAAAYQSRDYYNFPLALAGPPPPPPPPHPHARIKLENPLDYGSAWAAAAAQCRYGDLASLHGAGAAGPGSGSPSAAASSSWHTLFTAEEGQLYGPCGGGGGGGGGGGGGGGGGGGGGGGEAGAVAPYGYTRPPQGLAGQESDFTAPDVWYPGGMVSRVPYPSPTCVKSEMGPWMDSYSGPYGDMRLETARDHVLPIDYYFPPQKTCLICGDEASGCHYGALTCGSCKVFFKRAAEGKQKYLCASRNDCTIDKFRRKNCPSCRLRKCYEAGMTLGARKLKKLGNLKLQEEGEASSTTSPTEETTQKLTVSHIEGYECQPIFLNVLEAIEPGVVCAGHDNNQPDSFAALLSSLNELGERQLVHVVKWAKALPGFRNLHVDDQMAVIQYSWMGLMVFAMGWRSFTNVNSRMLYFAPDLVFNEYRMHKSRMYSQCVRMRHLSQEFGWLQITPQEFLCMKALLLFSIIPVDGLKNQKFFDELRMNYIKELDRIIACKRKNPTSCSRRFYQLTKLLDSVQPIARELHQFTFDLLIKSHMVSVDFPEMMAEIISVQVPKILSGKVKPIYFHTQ
# Procedure, shortened: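 Split-Venus PCA, AR/SRC-1 fusions, stable HEK293T; 16 h compound exposure; imaged at 488 and 635 nm; N/C ratio (488 nm channel), min 400 cells/image; positive-direction fit, DMSO baseline.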
# [14] = biological target: Androgen Receptor/SRC-1 Co-activator, AR (gene 367) (UniProt P10275); assay: OT_AR_ARSRC1_0480: Odyssey Thera (OT) 8-hour HEK293T Protein-Complementation Assay for Androgen Receptor/SRC-1 Co-activator (AID 2283354);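 further: hits raise the complementation signal above DMSO so AC50 marks enhancers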
# Procedure, shortened: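 Measures AR/SRC-1 binding by Venus YFP fragment complementation in HEK293T stable lines at 8 h post-dose. Imaging quantifies the 488nm nucleus/cytoplasm ratio in ≥400 cells; DMSO defines baseline.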
# [15] = biological target: human Constitutive Androstane Receptor (CAR), NR1I3 (gene 9970) (UniProt Q14994); assay: NVS_NR_hCAR_Antagonist: NovaScreen (NVS) Nuclear Receptor Binding Assay for human Constitutive Androstane Receptor Antagonism (CAR) (AID 2283344)
# Chain of human Constitutive Androstane Receptor (CAR), NR1I3 (gene 9970) (Q14994 whole entry, looked up): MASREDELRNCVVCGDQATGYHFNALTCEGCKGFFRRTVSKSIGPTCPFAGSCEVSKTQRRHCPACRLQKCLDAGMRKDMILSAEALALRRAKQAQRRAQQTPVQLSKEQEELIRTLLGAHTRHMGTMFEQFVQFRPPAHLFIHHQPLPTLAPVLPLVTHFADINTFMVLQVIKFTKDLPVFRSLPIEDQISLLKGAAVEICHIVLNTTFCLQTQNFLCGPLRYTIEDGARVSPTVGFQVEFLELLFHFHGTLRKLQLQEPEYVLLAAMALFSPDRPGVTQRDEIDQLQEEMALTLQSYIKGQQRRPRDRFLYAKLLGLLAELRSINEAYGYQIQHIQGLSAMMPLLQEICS
# Procedure, shortened: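 Cell-free TR-FRET binding read 1 h after dosing, antagonist mode; loss of signal versus DMSO baseline. Primary screen in duplicate at a single 25 uM; actives retested in concentration series.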
# [16] = biological target: rat Glycine Receptor, Strychnine-sensitive (GlyRStrySens), Glra1 (gene 25674) (UniProt P07727); assay: NVS_LGIC_rGlyRStrySens: NovaScreen (NVS) Ligand-Gated Ion Channel Assay for rat Glycine Receptor, Strychnine-sensitive (GlyRStrySens) (AID 2283341)
# Chain of rat Glycine Receptor, Strychnine-sensitive (GlyRStrySens), Glra1 (gene 25674) (P07727 whole entry, looked up): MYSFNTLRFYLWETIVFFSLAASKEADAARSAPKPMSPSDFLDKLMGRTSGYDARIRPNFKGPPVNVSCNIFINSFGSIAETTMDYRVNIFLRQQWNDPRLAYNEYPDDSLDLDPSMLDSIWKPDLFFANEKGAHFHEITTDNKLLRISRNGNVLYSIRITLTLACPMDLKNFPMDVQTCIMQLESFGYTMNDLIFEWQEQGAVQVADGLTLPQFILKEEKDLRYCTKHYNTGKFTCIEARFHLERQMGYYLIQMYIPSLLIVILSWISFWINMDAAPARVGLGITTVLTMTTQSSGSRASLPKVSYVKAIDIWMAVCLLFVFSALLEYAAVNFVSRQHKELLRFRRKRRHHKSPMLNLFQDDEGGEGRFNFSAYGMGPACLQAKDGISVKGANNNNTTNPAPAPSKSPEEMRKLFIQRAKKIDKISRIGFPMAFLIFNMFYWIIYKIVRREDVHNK
# Procedure, shortened: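 Radioligand displacement on rat spinal cord membranes, 1 hr, filter scintillation read-out. Single-concentration duplicate screen at 25 uM; chemicals meeting threshold (e.g., 30% inhibition) rerun in concentration-response up to 50 uM. Loss of binding fitted versus DMSO.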
# [17] = biological target: Bile acid receptor (Homo sapiens) (UniProt Q96RI1); assay: NVS_NR_hFXR_Agonist: NovaScreen (NVS) Nuclear Receptor Binding Assay for human Farnesoid X Receptor Agonism (FXR) (AID 2283347)
# Procedure, shortened: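 Cell-free TR-FRET binding assay with extracted human FXR protein, agonist format, read 1 h after dosing. Primary screen at 25 uM single concentration in duplicate, actives retested in concentration series; gain of signal versus DMSO.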
structure (smiles),measurement,setting,value
c1ccc2c(c1)Nc1ccccc1S2,outcome,[1],inactive
same,outcome,[2],inactive
same,outcome,[3],inactive
same,outcome,[4],inactive
same,outcome,[5],inactive
same,outcome,[6],inactive
same,outcome,[7],inactive
same,outcome,[8],inactive
N#Cc1c(-c2ccc(Cl)cc2)[nH]c(C(F)(F)F)c1Br,AC50,[1],0.377 µM (active)
CCCCOCCOP(=O)(OCCOCCCC)OCCOCCCC,AC50,[1],7.47 µM (active) and 7.45 µM (active)
same,outcome,[9],inactive
same,outcome,[4],inactive
same,outcome,[5],inactive
same,outcome,[7],inactive
same,outcome,[8],inactive
Nc1ccc(Sc2ccc(N)cc2)cc1,outcome,[3],inactive
OCC1CO1 (configuration not stated),outcome,[3],inactive
same,outcome,[4],inactive
same,outcome,[5],inactive
O=P(Oc1ccccc1)(Oc1ccccc1)Oc1ccccc1,AC50,[1],1.96 µM (active)
same,outcome,[2],inactive
same,AC50,[4],12.4 µM (active)
same,AC50,[5],12.1 µM (active)
same,AC50,[6],12.2 µM (active)
same,AC50,[7],12.4 µM (active)
same,AC50,[8],12.2 µM (active)
CCCCN(CCCC)N=O,outcome,[2],inactive
same,outcome,[4],inactive
same,outcome,[10],inactive
same,outcome,[6],inactive
same,outcome,[7],inactive
CCCCCCCc1ccc(O)cc1,AC50,[11],0.766 µM (active)
same,AC50,[3],0.106 µM (active)
same,outcome,[3],inactive
same,outcome,[12],inactive
same,AC50,[4],24.5 µM (active) and 23.2 µM (active)
same,outcome,[4],inactive
same,AC50,[5],26.1 µM (active) and 23.4 µM (active) and 23.6 µM (active)
same,outcome,[5],inactive
same,AC50,[6],12.7 µM (active) and 12.5 µM (active)
same,outcome,[6],inactive
same,AC50,[13],72 µM (active) and 72.7 µM (active) and 73.8 µM (active)
same,outcome,[13],inactive
same,AC50,[14],74.4 µM (active) and 73.3 µM (active)
same,outcome,[14],inactive
same,AC50,[7],15.3 µM (active) and 11.3 µM (active)
same,outcome,[7],inactive
same,AC50,[8],12.2 µM (active) and 13.3 µM (active) and 12.3 µM (active)
same,outcome,[8],inactive
O=S(=O)(c1ccc(O)cc1)c1ccc(O)cc1,AC50,[1],4.76 µM (active)
same,AC50,[3],15.1 µM (active)
same,AC50,[4],46.8 µM (active)
same,AC50,[5],36.7 µM (active)
same,AC50,[6],21.4 µM (active)
same,AC50,[7],29.2 µM (active)
same,AC50,[8],31.2 µM (active)
CCCN(CCC)c1c([N+](=O)[O-])cc(C(C)C)cc1[N+](=O)[O-],outcome,[15],inactive
same,outcome,[3],inactive
same,AC50,[4],56.6 µM (active)
same,AC50,[5],36.8 µM (active)
same,AC50,[6],50 µM (active)
same,AC50,[7],56.9 µM (active)
same,outcome,[8],inactive
c1ccc(OP(Oc2ccccc2)Oc2ccccc2)cc1,outcome,[16],inactive
same,outcome,[3],inactive
same,outcome,[4],inactive
same,outcome,[5],inactive
same,outcome,[6],inactive
same,outcome,[7],inactive
same,outcome,[8],inactive
CC(C)(C)OOC(C)(C)C,outcome,[15],inactive
same,outcome,[17],inactive
same,outcome,[4],inactive
same,outcome,[5],inactive
same,outcome,[6],inactive
same,outcome,[7],inactive
same,outcome,[8],inactive
CCCCC(CC)COP(=O)(Oc1ccccc1)Oc1ccccc1 (configuration not stated),AC50,[1],2.93 µM (active)
same,outcome,[1],inactive
same,outcome,[9],inactive
same,outcome,[4],inactive
same,outcome,[5],inactive
same,AC50,[6],12.2 µM (active)
same,outcome,[13],inactive
same,outcome,[14],inactive
same,AC50,[7],50 µM (active)
same,outcome,[8],inactive
